Experimental data from PubChem BioAssay AID1220 (Sanford-Burnham Center for Chemical Genomics, 2008).
About 1,300 (0.68%) of roughly 190,000 compounds were called active. Cut-off read from the data, not from the text of the source: active = inhibition above about 50%; inactive = the rest. The list comes from a sample in which actives are over-represented; it also holds similar structures and randomly drawn compounds.

molecular target: Mannose-6-phosphate isomerase (Homo sapiens) (UniProt P34949); test: MPI inhibition at elevated mannose 6-phosphate – biochemical, fluorescence intensity, high mannose 6-phosphate, primary screen (AID 1220); conditions: recombinant PMI enzyme, coupled fluorescence intensity; at 20 µM; active compounds read high
Sequence (P34949 whole entry, looked up): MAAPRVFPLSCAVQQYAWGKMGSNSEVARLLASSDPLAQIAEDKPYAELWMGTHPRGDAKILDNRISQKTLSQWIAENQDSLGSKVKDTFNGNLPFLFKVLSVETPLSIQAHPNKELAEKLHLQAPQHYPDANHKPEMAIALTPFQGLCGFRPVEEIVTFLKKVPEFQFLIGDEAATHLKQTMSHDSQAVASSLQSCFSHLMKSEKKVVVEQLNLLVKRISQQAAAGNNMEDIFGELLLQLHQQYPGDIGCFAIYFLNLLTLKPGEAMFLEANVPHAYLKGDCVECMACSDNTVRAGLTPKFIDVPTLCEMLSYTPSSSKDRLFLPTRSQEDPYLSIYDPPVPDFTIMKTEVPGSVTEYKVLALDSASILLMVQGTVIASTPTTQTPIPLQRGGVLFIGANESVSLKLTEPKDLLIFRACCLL

inhibition, inactive:
Cc1cc(-c2ccccc2)nc(N(C)N)c1S(C)(=O)=O -2.2%
CCOC(=O)Cc1csc(NC(=O)NC2(C(F)(F)F)Oc3ccc(Cl)cc3O2)n1 (stereo not drawn) 47.9%
Cc1nc2c(C(=O)NCc3ccc4c(c3)OCO4)c[nH]n2c(=O)c1Cl 7.8%
CSc1nc2c(c(=O)n1C)SC(C)C2 (stereo not drawn) 4.1%
Nc1ccc(N2CCCCC2)cc1N1CCCCC1 46.4%
Cn1c(CN2CCCC2)nc2cc(NC(=O)c3cccs3)ccc21 -21.8%
Cc1c(O)ccc(NS(=O)(=O)c2ccccc2)c1C 5%
Cc1ccc(-c2cc(-c3ccccc3)nc(Cl)n2)cc1 12.5%
O=C(NNC(=O)C1CC(c2cccnc2)=NO1)Nc1ccccc1F (stereo not drawn) -6.2%
Cc1nc2ccc(NC(=O)N3CCCCC3)cc2nc1C 21.5%
S=C(Nc1ccc(Cl)c(Cl)c1)N1CCOCC1 10.9%
O=C(Cc1ccccc1)NCC(=O)N1CCCCC1 -8%
Cc1cc(C)n2c(SCc3ccc(Cl)cc3Cl)nnc2n1 -3.9%
COC1=C(c2ccccc2)C(=O)c2ccccc2C1=O -57.4%
O=[N+]([O-])c1ccc(/C=N/Nc2nc(N3CCOCC3)nc(N3CCOCC3)n2)cc1 -1.5%
CC1CCN(C(=O)CSc2nnc(CNc3ccc(F)cc3)n2Cc2ccco2)CC1 10.7%
CC(On1c(-c2ccccc2)nc2ccc(Cl)cc21)C(=O)O (stereo not drawn) -10.3%
CCOc1cc(NC(=S)NCC2CCCO2)c(OCC)cc1NC(=O)CC (stereo not drawn) 6.9%
Cn1c2c(c(=O)n(C)c1=O)C1(C(=O)Nc3ccccc31)C(C#N)=C(N)O2 (stereo not drawn) 47.4%
COc1ccc(O)c(C=Nc2cc(NC(C)=O)c(Cl)cc2Cl)c1 19.4%
O=C(CS(=O)CC(=O)N(c1cccc(F)c1)C(C(=O)NC1CCCCC1)c1ccco1)Nc1ccc(F)cc1 (stereo not drawn) -6.4%
COc1ccc2nc(C(C)O)[nH]c2c1 (stereo not drawn) 13.3%
Cc1cccc(C=Nc2ccc3c(c2)oc2ccccc23)c1O 30.1%
NS(=O)(=O)c1ccc(NC(=S)NCc2ccc3c(c2)OCO3)cc1 17.1%
COc1ccc(-n2c(C(C)n3nc(C)c([N+](=O)[O-])c3C)n[nH]c2=S)cc1 (stereo not drawn) -11.8%
Cc1ccccc1NC1=C/C(=N\S(=O)(=O)c2cccs2)c2ccccc2C1=O 17.2%
Cn1nc(-c2ccc(C(=O)O)cc2)c2ccccc2c1=O -4.7%
CCOC(=O)c1cnc(SC2CC(=O)N(c3ccccc3)C2=O)nc1N (stereo not drawn) 0.1%
CNC(=O)CSc1nc(N)c2c3c(sc2n1)CCC3 7.8%
COc1cccc(NC(=O)CSc2nc3c(c(=O)n2C)SC(C)C3)c1 (stereo not drawn) 2.4%
Cn1c(Cc2ccccc2)nnc1SCC(=O)N1CCOCC1 -5.3%
CC1=CC(C)(C)N=C(NC#N)N1 2.4%
Cc1nn(-c2ccccc2)c(C)c1C(=O)OCC(=O)c1c(N)n(CC(C)C)c(=O)n(C)c1=O 4.3%
Clc1cccc(Cl)c1Cn1cnc2c(N3CCCCCC3)ncnc21 14.8%
CC(=O)Nc1ccc(C(=O)OCC(=O)Nc2ccccc2Sc2ccccc2)cc1 2.4%
CN(c1ccc(O)cc1)c1nc(-c2ccccc2)cs1 25.1%
COc1cc(C(=O)Oc2cccc(C)c2)cc(OC)c1OC 2.4%

inhibition, active:
COc1ccc(-n2c3nc4ccccc4nc3c3c(=N)oc(C)nc32)cc1 55.9%
COc1cc(CNc2ccc(N3CCCC3)cc2)ccc1OCc1ccccc1 71.5%
COc1ccc(/C=N/c2c(-c3ccc(OC)cc3)nc3n2CCS3)cc1 57.2%
CC(C)N1C(=O)CC(Nc2cccc3cccc(N)c23)C1=O (stereo not drawn) 64.5%
COC(=O)/C=C1/N/C(=N\c2nc(C)cc(C)n2)N(c2cccc(C)c2)C1=O 50.4%
CC(C)C(c1nnnn1Cc1ccc(F)cc1)N1CCN(c2ccc(O)cc2)CC1 (stereo not drawn) 66.2%
N#CC1=C(N)C(C#N)(C#N)C(c2cccnc2)C2CCCC=C12 (stereo not drawn) 50.3%
COCCn1c(C)cc(C(=O)COc2ccc(C)nc2[N+](=O)[O-])c1C 51.6%
c1cc2[nH]snc2c2nc(C3CC3)nc12 54.2%
Cc1nnc(SCC(=O)N2CCN(S(=O)(=O)c3ccccc3)CC2)n1Cc1ccccc1 57.8%
Cc1nc2ccc(Nc3nc4cc(S(=O)(=O)N5CCOCC5)ccc4o3)cc2s1 61.9%
